From PubChem BioAssay (NCI)
This is part of a sample that, as a whole, favours compounds with a hit. Of some 83,000 tested, about 20% had one in any assay.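 Note: values are percent growth. 100 is the growth of untreated cells, values between 100 and 0 indicate rising inhibition; between -100 and 0 indicates cell death.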 The source made the active and inactive calls. The calls were made as follows: active = growth percent below 10; inactive = the rest.

Tested on: MDA-MB-468 breast
Assay: NCI-60 one-dose screen, 48 h (100 = growth as untreated, 0 = no growth, -100 = all killed)
Conditions: 10 µM unless noted

Compound | growth
C#CC[C@@H]1C[C@]2(C)[C@H]3CC=C4[C@H]5[C@@H](C)[C@H](C)CC[C@]5(C(=O)NCCCCCCCCN)CC[C@@]4(C)[C@]3(C)CC[C@H]2C(C)(C)[C@H]1OC(C)=O | 62.4% (inactive)
N#Cc1c(-c2cccc(Cl)c2)cc(-c2cccc(Cl)c2)[nH]c1=O | 73.2% (inactive)
CCNCCNc1cc(-c2ccc(F)cc2)c(C#N)c2nc3ccccc3n12 | -8.31% (active)
